Calls of active or inactive are those of the source. Unless noted, no rule for the calls is given here.
What was measured:
[1] = HepG2 liver cancer cell viability effects, profiling panel, resazurin fluorescence, 24 h, PK04 Diversity Set (AID 1172); details: higher = more signal
[2] = basal S. cerevisiae growth modulation, no modifier, primary screen, OD600, strain BY4716, 24 h, basal condition (AID 1173); details: OD600, 24 h, higher = more signal, called active from +8 up or from −8 down
[3] = MM1S myeloma cell viability, profiling panel, resazurin fluorescence, basal, 24 h, PK04 Diversity Set (AID 1174); details: higher = more signal, called active from +8 up or from −8 down;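 also: MM1S multiple myeloma cell line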
[4] = target: Dihydroorotate dehydrogenase (quinone), mitochondrial (Plasmodium falciparum (isolate 3D7)) (UniProt Q08210); assay: PfDHODH enzyme inhibitors, primary screen, biochemical, C-terminal His tag, absorbance 600 nm (AID 1175); details: DCIP absorbance 600 nm, higher = more signal, called active from +8 up or from −8 down;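 also: recombinant parasite enzyme with a five histidine tag at its C terminus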
Chain of Dihydroorotate dehydrogenase (quinone), mitochondrial (Plasmodium falciparum (isolate 3D7)) (Q08210 whole entry, looked up): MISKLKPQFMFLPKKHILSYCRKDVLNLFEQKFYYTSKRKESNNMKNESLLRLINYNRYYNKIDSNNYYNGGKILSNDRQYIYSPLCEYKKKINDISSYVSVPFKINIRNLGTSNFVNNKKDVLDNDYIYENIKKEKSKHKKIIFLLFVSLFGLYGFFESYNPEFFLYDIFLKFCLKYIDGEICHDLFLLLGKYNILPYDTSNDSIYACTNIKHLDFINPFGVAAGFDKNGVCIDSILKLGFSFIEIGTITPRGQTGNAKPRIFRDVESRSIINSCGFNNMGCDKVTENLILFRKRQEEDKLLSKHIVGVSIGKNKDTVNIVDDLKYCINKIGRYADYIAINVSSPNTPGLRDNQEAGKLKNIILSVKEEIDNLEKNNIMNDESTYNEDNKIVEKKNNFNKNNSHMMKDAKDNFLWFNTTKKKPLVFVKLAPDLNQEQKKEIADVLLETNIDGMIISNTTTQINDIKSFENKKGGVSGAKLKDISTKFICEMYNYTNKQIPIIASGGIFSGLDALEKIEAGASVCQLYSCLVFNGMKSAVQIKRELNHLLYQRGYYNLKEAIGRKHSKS

[5] = P. aeruginosa biofilm formation inhibitors, primary screen, strain PAO1, LB-PBS medium, absorbance 600 nm (AID 1176); details: P. aeruginosa PAO1 growth/biofilm, A600, 12 h; higher = more signal
[6] = S. cerevisiae RM11-1a growth modifiers, primary screen, strain RM11-1a, OD600, basal, 24 h (AID 1177); details: OD600, 24 h, higher = more signal, called active from +8 up or from −8 down;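 also: cultures grown under basal conditions with no added stressor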
[7] = E. coli acrAB mutant growth effects, primary screen, E. coli filamentation inducers, strain DRC39, OD650, 24 h (AID 1178); details: higher = more signal, called active from +8 up or from −8 down;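 also: growth measured as culture turbidity by optical density at 650 nm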
[8] = E. coli acrAB mutant growth effects, primary screen, E. coli filamentation inducers, strain DRC39, OD650, 48 h (AID 1179);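 also: screen aims at cell division blockers that make cells filament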; details: E. coli DRC39 delta-acrAB growth, higher = more signal, called active from +8 up or from −8 down
[9] = RPMI8226 myeloma cell viability, profiling panel, resazurin fluorescence, basal, 24 h, PK04 Diversity Set (AID 1180); details: higher = more signal;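 also: RPMI8826 multiple myeloma cell line at 5000 cells per well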
[10] = target: E3 ubiquitin-protein ligase XIAP (Homo sapiens) (UniProt P98170); assay: XIAP binders, primary screen, biophysical, small-molecule microarray, fluorescence 635 nm (AID 1181); details: small-molecule microarray binding, higher = more signal;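 also: score merges 667 nm emission and signal to noise over triplicate slides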
Chain of E3 ubiquitin-protein ligase XIAP (Homo sapiens) (P98170 whole entry, looked up): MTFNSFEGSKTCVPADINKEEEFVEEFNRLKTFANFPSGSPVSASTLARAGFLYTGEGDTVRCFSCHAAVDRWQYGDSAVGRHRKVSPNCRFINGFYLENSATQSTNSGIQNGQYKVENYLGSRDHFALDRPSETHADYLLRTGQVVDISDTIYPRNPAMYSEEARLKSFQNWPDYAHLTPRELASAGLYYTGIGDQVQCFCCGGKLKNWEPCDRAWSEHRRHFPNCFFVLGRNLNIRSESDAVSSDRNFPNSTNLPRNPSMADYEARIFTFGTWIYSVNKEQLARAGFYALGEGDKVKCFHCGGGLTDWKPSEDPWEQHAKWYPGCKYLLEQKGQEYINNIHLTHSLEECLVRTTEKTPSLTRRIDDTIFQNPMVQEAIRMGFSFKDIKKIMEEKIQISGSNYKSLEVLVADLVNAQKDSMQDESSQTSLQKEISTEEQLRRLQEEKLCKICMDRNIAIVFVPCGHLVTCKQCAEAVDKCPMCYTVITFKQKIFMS

[11] = test system: XIP peptide (Xip251-270) binding; assay: small-molecule binders of XIP peptide, primary screen, biochemical, small-molecule microarray, fluorescence 635/667 nm, 0.1 µg/mL protein (AID 1182); details: fluorescent protein binding, 635 nm, higher = more signal, called active from +8 up or from −8 down
XIP peptide (Xip251-270) = assay: small-molecule binders of XIP peptide, primary screen, biochemical, small-molecule microarray, fluorescence 635/667 nm, 0.5 µg/mL protein (AID 1183); details: small-molecule microarray binding, fluorescence 635 nm; higher = more signal
[12] = Plasmodium falciparum growth inhibition, primary screen, strain 3D7, DAPI fluorescence, 100 nL (AID 1184);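 also: parasites grown inside human red blood cells in medium with human serum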; details: P. falciparum 3D7 growth, 3 d, higher = more signal
[13] = target: Homeobox protein Hox-A13 (Mus musculus) (UniProt Q62424); assay: inhibitors of HoxA13-DNA binding, primary screen, biochemical, fluorescence polarization, labeled oligonucleotide (AID 1185); details: 15 min, higher = more signal, called active from +8 up or from −8 down
Chain of Homeobox protein Hox-A13 (Mus musculus) (Q62424 whole entry, looked up): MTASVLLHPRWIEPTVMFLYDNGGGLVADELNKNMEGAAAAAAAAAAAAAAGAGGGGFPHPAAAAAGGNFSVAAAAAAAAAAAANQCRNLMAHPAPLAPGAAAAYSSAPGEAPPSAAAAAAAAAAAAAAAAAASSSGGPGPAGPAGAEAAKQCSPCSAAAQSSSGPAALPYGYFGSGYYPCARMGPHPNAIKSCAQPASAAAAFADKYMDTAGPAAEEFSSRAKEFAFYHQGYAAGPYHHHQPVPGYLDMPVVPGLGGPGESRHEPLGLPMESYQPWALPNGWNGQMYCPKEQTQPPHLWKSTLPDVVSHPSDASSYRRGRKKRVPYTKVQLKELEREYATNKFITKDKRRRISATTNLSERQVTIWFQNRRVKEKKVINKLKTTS

[14] = inhibitors of hydroxyurea-induced Chk1 phosphorylation, primary screen, imaging, HeLa, phospho-Chk1 antibody, percent positive cells (AID 1186); details: hydroxyurea-induced phospho-Chk1 immunofluorescence imaging, higher = more signal
[15] = inhibitors of hydroxyurea-induced Chk1 phosphorylation, primary screen, imaging, HeLa, phospho-Chk1 nuclear intensity (AID 1187); details: hydroxyurea-induced phospho-Chk1 immunofluorescence imaging, higher = more signal

Row | SMILES | z-score [1] | z-score [2] | z-score [3] | composite z-score [4] | z-score [5] | z-score [6] | z-score [7] | z-score [8] | z-score [9] | composite z-score [10] | composite z-score [11] | composite z-score (XIP peptide (Xip251-270)) | z-score [12] | z-score [13] | z-score [14] | z-score [15]
1 | COC(=O)[C@@]1(Cc2ccc(OC)cc2)[C@H]2c3cc(C(=O)N(C)C)n(Cc4c(OC)[nH]cc(C)c4=O)c3C[C@H]2CN1C(=O)c1ccccc1 | -0.672 | 0.87 (inactive) | -2.62 (inactive) | -0.967 (inactive) | 0.7 (inactive) | -0.838 (inactive) | 0.0795 (inactive) | 0.574 (inactive) | -1.93 | 0.295 | -0.378 (inactive) | 0.523 | -1.44 | -5.46 (inactive) | 0.324 (inactive) | -0.208 (inactive)
2 | COC(=O)[C@@]1(Cc2ccc(F)cc2)[C@H]2c3cc(C(=O)N(C)C)n(CCc4ccccn4)c3C[C@H]2CN1C(=O)c1ccccc1 | 0.244 | 0.676 (inactive) | -0.309 (inactive) | -0.804 (inactive) | 0.0944 (inactive) | -0.182 (inactive) | 0.2 (inactive) | -1.02 (inactive) | 0.357 | 0.254 | 0.258 (inactive) | 0.234 | -1.21 | -2.89 (inactive) | -0.0308 (inactive) | 0.288 (inactive)
3 | O=C1C2C=CC(C(O)c3ccc(B(O)O)cc3)N(Nc3ccccc3)C2C(=O)N1c1ccccc1 (centres undefined) | -1.28 | -0.841 (inactive) | -1.35 (inactive) | -0.395 (inactive) | 0.546 (inactive) | 0.0003 (inactive) | 0.17 (inactive) | -0.346 (inactive) | -1.59 | 0.0623 | 0.158 (inactive) | -0.197 | -0.545 | -3.99 (inactive) | -0.149 (inactive) | -0.329 (inactive)
4 | COc1ccc(CCN2C(=O)[C@@]3(Cc4ccccc42)c2ccccc2C(=O)N(Cc2ccccc2Cl)[C@H]3c2ccc(CO)cc2)cc1 | -0.349 | -0.542 (inactive) | 0.249 (inactive) | -6.31 (inactive) | 1.57 (inactive) | 0.215 (inactive) | 0.157 (inactive) | 0.353 (inactive) | 0.314 | -0.142 | -0.227 (inactive) | 0.285 | -1.37 | -0.482 (inactive) | -0.214 (inactive) | -0.322 (inactive)
5 | O=C(O)[C@@]1(Cc2ccccc2)N=C(c2ccc(OCCCO)cc2)O[C@H]1c1ccccc1 | 0.712 | -1.12 (inactive) | 0.551 (inactive) | 1.22 (inactive) | -0.692 (inactive) | 0.291 (inactive) | 0.24 (inactive) | 1.34 (inactive) | 0.655 | -0.0095 | 0.213 (inactive) | 0.427 | 0.653 | -5.03 (inactive) | -0.294 (inactive) | -0.224 (inactive)
6 | C=CCNC(=O)[C@@H]1[C@H]2C(=O)O[C@H](c3ccccc3)[C@H](c3ccccc3)N2[C@H](c2ccccc2OCCO)[C@@]12C(=O)Nc1ccc(C#CC3=CCCCC3)cc12 | -1.55 | 0.556 (inactive) | -2.61 (inactive) | 0.496 (inactive) | 1.55 (inactive) | 1.78 (inactive) | -0.125 (inactive) | -0.353 (inactive) | -5 | 0.0593 | 1.02 (inactive) | 0.691 | -2.17 | 1.71 (inactive) | 0.0372 (inactive) | 0.464 (inactive)
7 | C=CCOC(=O)[C@H]1[C@@H]2C(=O)O[C@@H](c3ccccc3)[C@@H](c3ccccc3)N2[C@@H](c2ccc(OCCOC(=O)[C@@H]3C[C@@H]4C(=O)N5CCC[C@H]5C(=O)N4[C@@H]3c3ccc(O)cc3)cc2)[C@]12C(=O)Nc1ccccc12 | 0.196 | 0.865 (inactive) | 0.841 (inactive) | -0.379 (inactive) | 0.957 (inactive) | 2.73 (inactive) | 0.468 (inactive) | 0.971 (inactive) | 1.71 | 0.224 | 0.188 (inactive) | 0.838 | -1.8 | 1.28 (inactive) | -0.788 (inactive) | -0.507 (inactive)
8 | C[C@H]1NC(=O)[C@H](Cc2ccccc2)NC(=O)[C@@]23C(=O)N[C@@H](Cc4ccccc4)C2[C@H](C)[C@@]2(C)O[C@H]2C3/C=C/C/C=C\CNC1=O (some centres undefined) | -0.23 | 0.0145 (inactive) | 0.557 (inactive) | 0.742 (inactive) | -0.246 (inactive) | 1.16 (inactive) | 1.32 (inactive) | 0.64 (inactive) | 1.07 | -0.173 | -0.325 (inactive) | -1.16 | -1.45 | -5.77 (inactive) | -0.227 (inactive) | 0.0899 (inactive)
9 | COc1ccc(C#Cc2ccc3c(c2)[C@]2(C(=O)N3)[C@H](c3ccc(O)cc3)N3[C@H](c4ccccc4)[C@H](c4ccccc4)OC(=O)[C@H]3[C@@H]2C(=O)NC[C@H](O)c2ccccc2)cc1 | -0.689 | 1.81 (inactive) | -2.56 (inactive) | -3.64 (inactive) | 0.325 (inactive) | 2.71 (inactive) | 0.106 (inactive) | 0.105 (inactive) | -4.1 | -0.0749 | 0.265 (inactive) | 0.707 | -1.05 | -0.173 (inactive) | 0.0646 (inactive) | 0.385 (inactive)
